# In article PMC7826789 (International Journal of Molecular Sciences, 2021):
smiles,measurement,setting,value
Cc1cc(NC(=O)c2cccc(NC(=O)/C=C/CN(C)C)c2)ccc1Nc1nccc(-c2cccnc2)n1 [JNK-IN-7],Kinases covered,JNK3,JNK3
O=C(O)/C=C/C(=O)O.OCCCNc1nccc(-c2c(-c3ccc(F)cc3)nn3cc(C(F)(F)F)ccc23)n1 [GW569293E],Kinases covered,LATS1,LATS1
COc1cc(-c2cncc(-c3cnn(C4CCNCC4)c3)c2)cc(OC)c1OC [K05908],Kinases covered,LCK,LCK
COc1cc2ncnc(Nc3cccc(Cl)c3F)c2cc1O[C@H]1CC[C@H]([C@@H]2NCCNC2=O)CC1 [BI00133844],Kinases covered,LCK,LCK
same,Kinases covered,LYN,LYN
CCCCN(Cc1ccccc1)C(=O)c1ccc(S(=O)(=O)Nc2ccccc2)cc1 [TH257],Kinases covered,LIMK2,LIMK2
COc1cc2ncnc(Nc3ccc(F)c(Cl)c3)c2cc1O[C@H]1CC[C@H](N)CC1 [BIBW3133BS],Kinases covered,LOK,LOK
Nc1nccc(-c2c(-c3ccc(F)cc3)ncn2CCCN2CCOCC2)n1 [SB-216385],Kinases covered,MAP2K3,MAP2K3
same,Kinases covered,MAP2K4,MAP2K4
CN(C)C/C=C/C(=O)Nc1ccc(C(=O)Nc2cccc(Nc3ncc(Cl)c(-c4c[nH]c5ccccc45)n3)c2)cc1 [THZ1],Kinases covered,MAP3K11,MAP3K11
CCn1c(-c2nonc2N)nc2ccccc21 [SB-693162],Kinases covered,MAP3K19,MAP3K19
Cc1cccc(CC(=O)N2CCc3c2ccc(-c2cn(C)c4ncnc(N)c24)c3F)n1 [GSK2656157],Kinases covered,MAP3K2,MAP3K2
CC(C)(C)c1ccc(C(=O)Nc2cn3cc(-c4cccnc4)ccc3n2)cc1 [TPKI-58],Kinases covered,MAP3K5,MAP3K5
Cc1cc(-c2ccc3c(c2)CC[C@@H](N[C@@H](C)c2ccccc2)C3)cnc1N [GW412617],Kinases covered,MAP4K2,MAP4K2
Cl.O=C1Nc2ccc(-c3cccnc3)cc2C1=Cc1cc(Br)c(O)c(Br)c1 [GW429374A],Kinases covered,MAP4K4,MAP4K4
COCCNC(=O)c1ccc(-c2cc(C(=O)NC3CC3)cc(F)c2C)cc1 [GW868318],Kinases covered,MAPK11,MAPK11
Cc1ccc(C(=O)NCC(N)=O)cc1-n1c(C)cc(OCc2ccc(F)cc2F)c(Br)c1=O [PFE-PKIS 1],Kinases covered,MAPK11,MAPK11
